Potency and affinity values are given separately. Inconclusive results are not listed. The source made the active and inactive calls. Unless noted, the rule behind the calls is not given here.
Legend:
[1] = inhibitors of PAX8-driven TPO luciferase reporter, dose response, RMG-I cells, cherry-pick (AID 687027;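 active = every replicate test run called active, with the signal dropping as expected and potency within twice the top valid dose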); conditions: RMG-I TPO-Luc reporter, SteadyGlo luminescence, 24 h; series mostly up to 35 µM
[2] = cytotoxicity in PAX8-dependent RMG-1 cells, dose response, cell-based, cherry-pick (AID 687029;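 active = signal drop whose fitted half-maximal concentration is at most twice the top valid dose, in every test run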;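 note: cells exposed to compound for 96 hours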); conditions: RMG-1 viability, CellTiterGlo ATP luminescence, 96 h; series mostly up to 35 µM
[3] = cytotoxicity in IOSE-T80 ovarian epithelial cells, dose response, selectivity assay for PAX8 inhibitor project, cell-based, cherry-pick (AID 687032;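 active = fitted half-maximal concentration for viability loss no higher than twice the top valid dose, in every repeat run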;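 note: cells exposed to compound for 96 h before reading; 0% = neutral control wells and -100% = 2 µM mitoxantrone kill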); conditions: CellTiterGlo ATP luminescence, 96 h; series mostly up to 35 µM
[4] = inhibitors of CMV-promoter luciferase reporter, dose response, counter-screen for Pax8 inhibitor project, cell-based, HEK293, luminescence, dry powder (AID 743020;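 active = signal-lowering compounds whose fitted half-maximal concentration is at or below twice the top tested dose in every run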;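 note: HEK293 cells stably expressing the CMV luciferase reporter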); conditions: SteadyGlo luminescence, 24 h; series mostly up to 35 µM
[5] = non-specific cell cytotoxicity, dose response, cytotoxicity control for PAX8 inhibitor project, plate reader, dry powder samples (AID 743021); conditions: cell line, non-specific cytotoxicity counter-screen; series mostly up to 35 µM
[6] = IGROV1 ovarian cancer cell cytotoxicity, dose response, PAX8 inhibitor project, plate reader, dry powder samples (AID 743043); conditions: series mostly up to 35 µM;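 note: more negative means fewer viable cells or more cytotoxicity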
[7] = NIH:OVCAR-3 ovarian cancer cell cytotoxicity, dose response, PAX8 inhibitor project, plate reader, dry powder samples (AID 743044); conditions: NIH:OVCAR-3 ovarian cancer cell viability; max activity: at 35 µM, hits give low values unless noted; series mostly up to 50 µM
[8] = IOSE-T80 ovarian epithelial cell cytotoxicity, dose response, cytotoxicity control for PAX8 inhibitor project, plate reader, dry powder samples (AID 743045); conditions: IOSE-T80 ovarian epithelial cells; series mostly up to 35 µM;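 note: 0% = neutral control median and -100% = positive control median; more negative values mean more cell killing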
[9] = A2780 ovarian cancer cell cytotoxicity, dose response, cytotoxicity control, plate reader, dry powder samples (AID 743046); conditions: series mostly up to 35 µM;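 note: 0% = neutral control wells and -100% = cytotoxic reference compound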
[10] = cytotoxicity in OVCAR8 ovarian cancer cells, dose response, PAX8 project, cell-based, plate reader, dry powder samples (AID 743197); conditions: series mostly up to 35 µM

Measured: max activity

CCOc1ccc2c(CC)cc(=O)oc2c1OCC
inactive: [1] | [2] | [3] | [4] | [5]

C[C@H](O)C#Cc1ccc([C@@H]2[C@@H](CO)N3CCCCN(S(=O)(=O)c4ccccc4)C[C@H]23)cc1
inactive: [1] | [2] | [3] | [4] | [5] | [6] | [7] 11.5% [at 0.26 µM, hits give low values] | [8] | [9] | [10]

O=C(Nc1ccc(C(F)(F)F)cc1)Nc1ccc2c(c1)[C@@H]1C[C@@H](CC(=O)N3CCc4ccccc4C3)O[C@H](CO)[C@@H]1O2
inactive: [1] | [2] | [3] | [4] | [5] | [6] | [7] 19.1% [at 2.1 µM, hits give low values] | [8] | [9] | [10]

C[C@H]1CCCCO[C@H](CN(C)Cc2ccccc2)[C@@H](C)CN([C@@H](C)CO)C(=O)c2cc(NC(=O)Nc3ccc(C(F)(F)F)cc3)ccc2O1
inactive: [1] | [2] | [3] | [4] | [5] | [8] | [9]

COc1ccc(NC(=O)N2CCCCN3[C@@H](CO)[C@@H](c4ccc(C5=CCCC5)cc4)[C@@H]3C2)cc1
inactive: [1] | [2] | [3] | [4] | [5] | [6] | [8]

C[C@@H]1CN([C@H](C)CO)C(=O)c2cccc(NC(=O)Nc3ccc(C(F)(F)F)cc3)c2O[C@H]1CN(C)CC1CC1
inactive: [1] | [2] | [3] | [4] | [5] | [6] | [7] -14% [at 0.26 µM, hits give low values] | [8] | [9] | [10]

O=C(Cc1ccccn1)N[C@@H]1CC[C@@H](CCn2cc(-c3ccccc3)nn2)O[C@H]1CO
inactive: [1] | [2] | [3] | [4] | [5] | [6] | [7] 6.29% | [8] | [9] | [10]

C[C@H]1CN([C@@H](C)CO)C(=O)c2cccc(NC(=O)Nc3ccc(C(F)(F)F)cc3)c2O[C@H]1CN(C)C(=O)NC1CCCCC1
inactive: [1] | [2] | [3] | [4] | [5] | [6] | [7] -14.7% [at 8 µM, hits give low values] | [8]

C[C@H]1CN([C@@H](C)CO)C(=O)c2cccc(NC(=O)Nc3cccc4ccccc34)c2O[C@H]1CN(C)CC1CC1
inactive: [1] | [2] | [3] | [4] | [5] | [6] | [7] -29.9% | [8] | [9] | [10]

O=C(NC1CCCC1)N1CCCCN2[C@@H](CO)[C@@H](c3ccc(/C=C/c4ccccc4)cc3)[C@@H]2C1
inactive: [1] | [2] | [3] | [4] | [5] | [6] | [7] 28.4% [at 2.1 µM, hits give low values] | [8] | [10]

C[C@@H]1CN([C@@H](C)CO)C(=O)c2cccc(NS(=O)(=O)c3ccc(F)cc3)c2O[C@H]1CN(C)Cc1ccc(-c2ccccc2)cc1
inactive: [1] | [2] | [3] | [4] | [5] | [6] | [7] 17.5% | [8] | [9] | [10]

CC=Cc1ccc2n(c1=O)C[C@H]1[C@H](CO)[C@@H](C(=O)NC3CCC3)N(CC)[C@@H]21 (mixture of isomers)
inactive: [1] | [2] | [3] | [4] | [5] | [6] | [7] 9.45% | [8] | [9] | [10]

C[C@@H]1CN([C@H](C)CO)C(=O)c2cc(NC(=O)Cc3ccccc3)ccc2O[C@@H](C)CCCCO[C@H]1CN(C)Cc1ccc(Cl)c(Cl)c1
inactive: [1] | [2] | [3] | [4] | [5] | [6] | [8] | [9]

COc1ccccc1NC(=O)N1CCCCN2[C@H](CO)[C@H](c3ccc(-c4ccc(C)cc4)cc3)[C@H]2C1
inactive: [1] | [2] | [3] | [4] | [5] | [6] | [7] 15.5% [at 1 µM, hits give low values] | [8] | [9] | [10]

O=C(C[C@H]1C[C@H]2c3cc(NS(=O)(=O)c4ccc(F)cc4)ccc3O[C@H]2[C@H](CO)O1)NCc1ccc(-c2ccccc2)cc1
inactive: [1] | [2] | [3] | [4] | [5] | [6] | [7] 10.6% [at 1 µM, hits give low values] | [8] | [9] | [10]

C[C@@H]1CCCCO[C@H](CN(C)C)[C@H](C)CN([C@@H](C)CO)C(=O)c2cc(NS(=O)(=O)c3ccc(Cl)cc3)ccc2O1
inactive: [1] | [2] | [3] | [4] | [6] | [7] 34.9% [at 0.26 µM, hits give low values] | [8] | [9] | [10]

C[C@H](O)C#Cc1ccc2c(c1)O[C@@H](CN(C)Cc1ccc(-c3ccccc3)cc1)[C@H](C)CN([C@@H](C)CO)S2(=O)=O
inactive: [1] | [2] | [3] | [4] | [5] | [6] | [7] -13.7% | [8] | [10]

C[C@@H]1CN([C@@H](C)CO)C(=O)c2cc(NC(=O)Nc3ccccc3)ccc2O[C@@H](C)CCCCO[C@H]1CN(C)Cc1ccc(Cl)c(Cl)c1
inactive: [1] | [2] | [3] | [4] | [5] | [6] | [7] -10.5% [at 8 µM, hits give low values] | [8] | [10]

O=C(Cc1ccccn1)N[C@H]1CC[C@H](CCn2cc(-c3ccccc3)nn2)O[C@@H]1CO
inactive: [1] | [2] | [3] | [4] | [5] | [6] | [7] -16.8% [at 16 µM, hits give low values] | [8] | [9] | [10]

CO[C@@H]1CN(C)C(=O)c2cc(NC(=O)c3ccccc3F)ccc2OC[C@@H](C)N(CC2CC2)C[C@@H]1C
inactive: [1] | [2] | [3] | [4] | [5] | [6] | [7] 9.58% [at 0.5 µM, hits give low values] | [8] | [9] | [10]

COc1ccc(-c2ccc3c(c2)[C@H]2[C@H](CCN2C(=O)Cc2cccnc2)[C@H](CO)N3C)cc1
inactive: [1] | [2] | [3] | [4] | [5] | [6] | [7] 35.5% [at 0.26 µM, hits give low values] | [8] | [9]

COc1cccc(-c2ccc(C3[C@@H]4CN(Cc5cccc(F)c5)C[C@H]3N4)cc2)c1 (stereo not given in full)
inactive: [1] | [2] | [3] | [4] | [5] | [9] | [10]

O=C(C[C@H]1C[C@@H]2c3cc(NC(=O)C4CCOCC4)ccc3O[C@@H]2[C@@H](CO)O1)NCc1ccc(Oc2ccccc2)cc1
inactive: [1] | [2] | [3] | [4] | [6] | [7] -14.4% [at 4.2 µM, hits give low values] | [8] | [9] | [10]

COc1ccc2c3c([nH]c2c1)[C@@H](CO)N(C(=O)C1CC1)CC31CN(Cc2nccs2)C1
inactive: [1] | [2] | [3] | [4] | [5] | [6] | [7] 23.4% [at 4.2 µM, hits give low values] | [8] | [9] | [10]

Fc1cccc(CN2C[C@@H]3N[C@H](C2)C3c2ccc(-c3ccccc3)cc2)c1 (stereo not given in full)
inactive: [1] | [2] | [3] | [4] | [5] | [8]

CCOc1ccc(C(=O)Nc2ccc(Cc3ccncc3)cc2)cc1Br
inactive: [1] | [2] | [3] | [4] | [5]

COc1ccc(-c2cn(CC[C@H]3CC[C@@H](NC(=O)Cc4ccccn4)[C@@H](CO)O3)nn2)cc1
inactive: [1] | [2] | [3] | [4] | [5] | [6] | [7] -22.3% [at 4.2 µM, hits give low values] | [8]

C[C@@H]1CN([C@@H](C)CO)C(=O)c2cc(NS(=O)(=O)c3ccc(Cl)cc3)ccc2O[C@@H](C)CCCCO[C@H]1CN(C)C
inactive: [1] | [2] | [3] | [4] | [5] | [6] | [7] -14.3% | [8] | [9] | [10]

O=C(C[C@@H]1C[C@@H]2c3cc(NC(=O)Nc4ccccc4F)ccc3O[C@@H]2[C@H](CO)O1)NCc1ccc(Oc2ccccc2)cc1
inactive: [1] | [2] | [3] | [4] | [5] | [6] | [7] 14% [at 0.5 µM, hits give low values] | [8] | [9] | [10]

C[C@H]1CCCCO[C@@H](CN(C)Cc2ccc(C(=O)O)cc2)[C@@H](C)CN([C@@H](C)CO)C(=O)c2cc(NS(=O)(=O)c3ccc(Cl)cc3)ccc2O1
inactive: [1] | [2] | [3] | [4] | [5] | [6] | [7] 4.48% | [8] | [9] | [10]

c1ccc(COc2ccc(OCCN3CCCCC3)cc2)cc1
inactive: [1] | [2] | [3] | [4] | [5]

COc1ccc(-c2cn(CC[C@H]3CC[C@H](NC(=O)Cc4ccccn4)[C@@H](CO)O3)nn2)cc1
inactive: [1] | [2] | [3] | [4] | [5] | [6] | [7] -17.4% | [8] | [9] | [10]

Reference: PubChem BioAssay
